Source: PubChem BioAssay
Most compounds without a hit are left out; they make up all but 11% or so of the library.
SW480 rerep = A quantitative high throughput screen for small molecules that induce DNA re-replication in SW480 colon adenocarcinoma cells; SW480 DNA re-replication, Hoechst DNA content imaging, 48 h; Potency, µM (titrated, usually from 46.1 µM), usual class: activators; 340,000 tested, 1.8% active; also: nearly all actives have a fitted effect of over 55% in size
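Treated cells incubate 48 hr (37 C, 5% CO2), are stained 40 min with Hoechst, and nuclear fluorescence is enumerated; a rise in nuclei with high DNA signal marks re-replication.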
Gal4-VP16 FLuc = VP16 counterscreen qHTS for inhibitors of ROR gamma transcriptional activity. Drosophila S2 Gal4-VP16 UAS-luciferase, luminescence, 20 h. AID 2546, 2010. 310,000 tested, 3.5% active. Potency, µM (titrated, usually from 53.6 µM), most hits filed as inhibitors;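 also: Gal4-VP16 expression switched on by copper sulfate through the metallothionein promoter; nearly all actives have a fitted effect of over 50% in size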
MCF10A rerep = A quantitative high throughput screen for small molecules that induce DNA re-replication in MCF 10a normal breast cells; 350,000 tested, 2.9% active; Potency, µM (doses to about 46.1 µM), hits mostly activators; MCF 10A DNA re-replication, Hoechst nuclear intensity, 48 h; AID 624296, 2012; also: nearly all actives have a fitted effect of over 50% in size
IL-1B inflam inh = qHTS for Inhibitors of Inflammasome Signaling: IL-1-beta AlphaLISA Primary Screen | THP-1 LPS/ATP IL-1B secretion, AlphaLISA, 16 h; hits give low values | activity change, % at 57.5 µM | 360,000 tested, 4.7% active; in the data active = activity change below about -50%; inconclusive = mostly about -30% to -49%
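Secreted IL-1B measured by AlphaLISA bead assay after 16 h compound exposure of THP-1 cells; compounds (final up to 57.5 uM) added 1 h before LPS (250 ng/mL) and ATP (1.25 mM) stimulation; lower signal means less secretion.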
RORgamma inh = qHTS for inhibitors of ROR gamma transcriptional activity; Nuclear receptor ROR-gamma (Mus musculus), P51450; Drosophila S2 Gal4-RORgamma UAS-luciferase reporter, 20 h; Potency, µM (titrated, usually from 53.6 µM), most hits filed as inhibitors; 310,000 tested, 5.4% active; AID 2551, 2010; also: nearly all actives have a fitted effect of over 60% in size
Target sequence (P51450 whole entry, looked up, the tested form may be a part): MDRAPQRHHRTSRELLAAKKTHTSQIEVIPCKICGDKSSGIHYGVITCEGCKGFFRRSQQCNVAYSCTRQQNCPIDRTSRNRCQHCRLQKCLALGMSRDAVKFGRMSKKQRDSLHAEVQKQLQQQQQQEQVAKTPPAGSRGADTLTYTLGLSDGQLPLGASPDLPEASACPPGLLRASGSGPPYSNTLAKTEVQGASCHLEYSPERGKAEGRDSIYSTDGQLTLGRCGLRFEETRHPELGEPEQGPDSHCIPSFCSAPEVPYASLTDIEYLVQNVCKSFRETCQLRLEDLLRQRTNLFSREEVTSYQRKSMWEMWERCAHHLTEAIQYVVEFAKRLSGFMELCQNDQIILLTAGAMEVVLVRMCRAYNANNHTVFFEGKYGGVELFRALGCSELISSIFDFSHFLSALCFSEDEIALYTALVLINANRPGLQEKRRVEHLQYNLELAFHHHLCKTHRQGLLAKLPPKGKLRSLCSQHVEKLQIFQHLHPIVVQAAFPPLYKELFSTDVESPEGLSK
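Stable Schneider cell line, Gal4 DNA-binding domain fused to ROR gamma, UAS-luciferase. Cmpd 1 hr RT → CuSO4 700 uM final → 20 hr RT → luciferase reagent 10 min → luminescence.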
Large screens that a line does not name were inactive. Unless noted, calls follow the shape of the dose curve; as a rule, active = well fitted curve in the direction sought with a large enough effect; inconclusive = small, poorly fitted or top-dose-only effect, or another doubt; inactive = no such curve, though single readings can be large; an effect the other way counts as inactive or inconclusive.

CCC(=O)N1CCCc2cc(S(=O)(=O)CCC(=O)Nc3ccccc3C)ccc21	none
NS(=O)(=O)c1ccc(NC2=CC(=O)C(=O)c3ccccc32)cc1	SW480 rerep 3.26µM, Gal4-VP16 FLuc inconclusive, MCF10A rerep inconclusive, IL-1B inflam inh -77.9, RORgamma inh 10µM
COc1ccc(CCNCC(O)COc2c(C)cccc2C)cc1OC (centres undefined)	IL-1B inflam inh -67
Cc1nc(C)c(-c2csc(Nc3ccc(S(N)(=O)=O)cc3)n2)s1	IL-1B inflam inh -58.9, RORgamma inh inconclusive
COc1ccc(OC)c(/C=C/c2[nH]c(=O)[nH]c(=O)c2[N+](=O)[O-])c1	MCF10A rerep 5.17µM, IL-1B inflam inh -59.0
COc1cnc(-c2ccccn2)nc1Sc1ccc(F)cc1	Gal4-VP16 FLuc 3.5µM
CC(C)COc1ccc(-c2cc(C(=O)NN)[nH]n2)cc1	Gal4-VP16 FLuc inconclusive, RORgamma inh 13µM
CC(Cc1ccccc1)NC(=S)CN1CCCC1=S (centres undefined)	Gal4-VP16 FLuc inconclusive, RORgamma inh 8.9µM
COc1ccc(N(CC(=O)NC2CCS(=O)(=O)C2)S(=O)(=O)c2ccc(Cl)c(Cl)c2)cc1 (centres undefined)	MCF10A rerep inconclusive (no result: Gal4-VP16 FLuc, RORgamma inh)
CCc1cccc(N(C(=O)c2csnn2)C(C(=O)NC2CCCCC2)c2cccnc2)c1 (centres undefined)	none
O=P(O)(O)O[C@@H]1[C@H](O)[C@H](O)[C@@H](OP(=O)(O)O)[C@H](OP(=O)(O)O)[C@H]1O	none (no result: SW480 rerep, MCF10A rerep, IL-1B inflam inh)
Cc1ccc(NC(/C=C/N(C)C)=C/C(=O)C(F)(F)F)c(C)c1	none
Cc1ccc(C(=O)n2c(=S)nc3ccccn32)cc1	Gal4-VP16 FLuc inconclusive, RORgamma inh 1.6µM (no result: SW480 rerep, MCF10A rerep, IL-1B inflam inh)
Cc1ccc(S(=O)(=O)Nc2cc(=O)[nH]c(SCc3ccc(Cl)cc3)n2)cc1	MCF10A rerep 18µM
CC1(C)Cc2ccccc2-c2nnnn21	none
COC(=O)CSc1nnc(NC(=O)/C=C\c2ccc3c(c2)OCO3)s1	none
O=C(N/N=C/c1c(O)ccc2ccccc12)c1ccc(Br)o1	SW480 rerep 1.2µM, Gal4-VP16 FLuc 2.8µM, MCF10A rerep inconclusive, RORgamma inh 3.2µM
Cc1cc(CC(=O)O)c(C)n1-c1ccc(Cl)cc1	none (no result: IL-1B inflam inh)
COc1ccc(C(C)(NC(C)=O)c2nc(-c3cnc4ccccc4c3)cs2)cc1 (centres undefined)	none (no result: SW480 rerep, Gal4-VP16 FLuc, MCF10A rerep, RORgamma inh)
Cc1ccc(C(O)c2nccn2C)o1 (centres undefined)	MCF10A rerep 5.8µM
Fc1ccc(NC(=S)N2CCOCC2)c(F)c1	none
COc1ccc(O)c(/C=N/Nc2nc(Nc3ccccc3)nc(-n3nc(C)cc3C)n2)c1	SW480 rerep inconclusive, Gal4-VP16 FLuc 0.631µM, MCF10A rerep inconclusive, RORgamma inh 0.631µM
N#CC1=C(SCC(=O)c2ccccc2)NC2=C(C(=O)CCC2)C1c1ccco1 (centres undefined)	SW480 rerep 15µM, Gal4-VP16 FLuc inconclusive, MCF10A rerep 8.9µM, IL-1B inflam inh -97, RORgamma inh inconclusive
Cc1noc(C)c1-c1cc(NC2CC2)ncn1	RORgamma inh inconclusive (no result: SW480 rerep, MCF10A rerep, IL-1B inflam inh)
O=C1CSC(=S)N1/N=C/c1cc(Br)c(O)c(Br)c1	MCF10A rerep inconclusive
O=C(CSc1nnc(CNC(=O)C23CC4CC(CC(C4)C2)C3)n1-c1ccccc1)Nc1ccc(F)cc1	RORgamma inh inconclusive
COc1cc(-c2cnc3c(NC=O)cc(-c4ccsc4)cn23)cc(OC)c1OC	none (no result: SW480 rerep, Gal4-VP16 FLuc, MCF10A rerep, RORgamma inh)
Cc1ccc(C2=Nc3ccc(Br)cc3C(c3ccncc3)=NN2)cc1	MCF10A rerep inconclusive, IL-1B inflam inh -149
CN(C)NC(=S)Nc1ccc2nc(-c3ccccn3)c(-c3ccccn3)nc2c1	SW480 rerep inconclusive, Gal4-VP16 FLuc 16µM, RORgamma inh 13µM
COc1c2c(c(C(=O)/C=C/C(C)=C/c3ccccc3)c3c1OCO3)CCN(C)C2	none (no result: SW480 rerep, MCF10A rerep, IL-1B inflam inh)
Cc1ccc(C)n1-c1ccc(C(=O)Nc2ccccc2)cc1	SW480 rerep inconclusive, MCF10A rerep inconclusive, IL-1B inflam inh -65
COc1ccc(NC(=O)Cn2nnc(-c3ccccc3NC(=O)c3ccco3)n2)cc1	SW480 rerep inconclusive, Gal4-VP16 FLuc inconclusive, MCF10A rerep 10.3µM, RORgamma inh inconclusive
CCCCC[C@H]1CCCCC[C@@H](O)C[C@H](O)[C@H](O)/C=C/C(=O)O1	none (no result: SW480 rerep, Gal4-VP16 FLuc, MCF10A rerep, RORgamma inh)
O=[N+]([O-])c1ccc(N2N=C(c3ccco3)CC2c2ccccc2)cc1 (centres undefined)	SW480 rerep inconclusive, MCF10A rerep 8.2µM, IL-1B inflam inh -55.1
C=CCNC(=O)c1ccc(CN(c2ccc(OCC)cc2)S(=O)(=O)c2ccc(C)cc2)cc1	SW480 rerep inconclusive, MCF10A rerep 26µM, RORgamma inh inconclusive
Cc1cccc(N2CCN(C(=O)CCS(=O)(=O)c3ccc4c(c3)NC(=O)CO4)CC2)c1C	none
Cc1ccnc(Nc2nc(-c3ccc(Cl)cc3)cs2)c1	Gal4-VP16 FLuc inconclusive, MCF10A rerep inconclusive
CC(C)Cn1c(N)c(C(=O)COC(=O)C2Cc3ccccc3CN2S(C)(=O)=O)c(=O)n(C)c1=O (centres undefined)	none (no result: Gal4-VP16 FLuc, RORgamma inh)
COc1ccc(/C(C)=N/OCC(=O)N2CC3(C)CC2CC(C)(C)C3)cc1 (centres undefined)	IL-1B inflam inh -78
Cc1cc(NCCC(C)C)n2nc(C)c(-c3ccccc3)c2n1	MCF10A rerep 15µM, IL-1B inflam inh inconclusive
CN(c1ccccc1)S(=O)(=O)c1ccc(NC(=O)c2nc(S(C)(=O)=O)ncc2Cl)cc1	SW480 rerep 9.2µM, Gal4-VP16 FLuc 2.82µM, MCF10A rerep inconclusive, IL-1B inflam inh -95.6, RORgamma inh 6.31µM
O=C(NCCCNC(=O)c1ccccc1Br)c1ccccc1Br	none
Cn1c(/C=C/c2ccccc2)nc2ccccc21	Gal4-VP16 FLuc 7.08µM, RORgamma inh 10µM
Cc1cccc(Cl)c1NC(=O)NCCCN1CCCCC1C (centres undefined)	none (no result: SW480 rerep, Gal4-VP16 FLuc, MCF10A rerep, RORgamma inh)
O=C(Nc1nc2ccccc2s1)c1ccc(F)cc1	Gal4-VP16 FLuc inconclusive, RORgamma inh 4.47µM
C=C1CCC2[C@](C)(CO)[C@H](O)CC[C@@]2(C)[C@@H]1C/C=C1\C(=O)OC[C@H]1O (some centres undefined)	SW480 rerep inconclusive, MCF10A rerep inconclusive, IL-1B inflam inh -87.7 (no result: Gal4-VP16 FLuc, RORgamma inh)
Cc1ccc2nc3c(cc(C#N)c(=N)n3CC3CCCO3)c(=O)n2c1 (centres undefined)	none (no result: SW480 rerep, MCF10A rerep, IL-1B inflam inh)
Fc1ccc(C2CC(c3ccco3)=NN2c2ccccc2)cc1 (centres undefined)	SW480 rerep 20.6µM, MCF10A rerep 0.92µM
CCCCn1c(N)c(N(CC)C(=O)C2=COCCO2)c(=O)[nH]c1=O	none (no result: Gal4-VP16 FLuc, RORgamma inh)
COc1ccc(-c2cc(-c3n[nH]c(=S)n3-c3cccc4ccccc34)[nH]n2)cc1	SW480 rerep inconclusive, MCF10A rerep inconclusive, RORgamma inh inconclusive
CC1(C)CC[C@]2(C(=O)O)CC[C@@]3(C)C(=CCC4[C@@]5(C)CCC(O)[C@@](C)(CO)C5CC[C@@]43C)C2C1 (some centres undefined)	none (no result: SW480 rerep, MCF10A rerep, IL-1B inflam inh)
COc1ccc(Cl)cc1NC(=S)NN1CCOCC1	Gal4-VP16 FLuc inconclusive, RORgamma inh 5µM
